# Several values for one entry are separate records, joined by “and”; a condition that tells them apart may be missing. Equal values may be shown once. The whole screen tested about 84,000 compounds, of which about 110 (0.13%) were called active. Cut-off read from the data, not from the text of the source: active = inhibition above about 30% (passing the limit was not always enough); inactive = the rest. The sample as a whole holds a higher share of actives than the screen did. A structure can be active in one record and inactive in another.
# Tested on: MgrA (MarR family transcriptional regulator), Staphylococcus aureus Newman
# Assay: S. aureus MgrA activity modulators, primary screen, biochemical, S. aureus Newman, fluorescence polarization (AID 602314);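 note: 0% = protein plus DNA without compound and 100% = DNA alone without protein; higher means less MgrA bound to DNA so lower polarization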
# Settings: MgrA-DNA binding, stronger effect = higher value, concentration not given here
row,SMILES,inhibition
1,CCCN(c1ccc(C)cc1)c1nc(=O)c2cccnc2s1,0.75% (inactive)
2,COc1cc(C2C3=C(CC(C)(C)CC3=O)OC3=C2C(=O)CC(C)(C)C3)c(Br)cc1OCC(=O)O,3.4% (inactive)
3,c1ccc2c(c1)CCN2c1nc2ccccc2n2cnnc12,0.25% (inactive)
4,COC(=O)c1ccc(C2NN=C(c3ccccc3)S2)cc1 (stereo unspecified),2.7% (inactive)
5,C=CCn1cnc2c(c1=O)c1nc3ccccc3nc1n2-c1cccc(Br)c1,2.4% (inactive)
6,O=C(O)C1CCCCC1C(=O)Nc1ccc2[nH]c(=S)sc2c1 (stereo unspecified),6.3% (inactive)
7,CCN(CC)C(=O)Cc1cc(OC)c(OC)cc1Br,3.35% (inactive)
8,O=C(O)COc1ccc(NC(=O)c2ccccc2F)cc1,-2.2% (inactive)
9,COc1ccccc1N1C(=O)NC(=O)/C(=C/c2cn(C(C)=O)c3ccccc23)C1=O,10.3% (inactive)
10,Cn1c(SCC(=O)Nc2ccc(C(F)(F)F)cc2)nnc1-c1ccc2nonc2c1,-0.1% (inactive)
11,O=C(O)CNC(=O)c1ccc(Cl)c(Cl)c1,-1.25% (inactive)
12,O=C(c1ccc(Br)cc1)c1cc2cc(Br)cc(Br)c2o1,1.1% (inactive)
13,C=CCC1NC(C)(C)Cc2ccccc21 (stereo unspecified),-0.25% (inactive)
14,CN(C)c1ncnc2nc[nH]c12,0.75% (inactive)
15,O=S(=O)(c1ccc(Cl)cc1)N1CCCN(Cc2ccc(Cl)cc2Cl)CC1,1% (inactive)
16,CCSc1nnc2c(n1)OC(c1cccc(OC)c1)Nc1ccccc1-2 (stereo unspecified),-1.3% (inactive)
17,Cc1c(CN2CCCCC2)c(O)n(CCO)c(=O)c1C#N,-3.25% (inactive)
18,FC(F)(F)c1cccc(CSc2ncn[nH]2)c1,-0.7% (inactive)
19,COc1ccc(Nc2nc(Cl)nc(NCCN3CCOCC3)n2)c(OC)c1,0.3% (inactive)
20,Cc1ccc2c(c1)NC(c1cc(Cl)cc(Cl)c1O)c1cccn1-2 (stereo unspecified),0.6% (inactive)
21,Cc1nnc(SCc2ccc(C#N)cc2)s1,0.7% (inactive)
22,CC(=O)Nc1ccc(-c2nc(-c3ccccc3)c3cc(C)ccc3n2)cc1,0.5% (inactive)
23,COC(=O)C1=Cc2cc(Cl)ccc2OC1,0.15% (inactive)
24,CN(C)C(=O)Cn1c(=O)n(S(=O)(=O)c2ccccc2)c2ccccc21,7.3% (inactive)

row,SMILES,inhibition
1,O=C(O)C1C2CCC(C2)C1C(=O)NCCCN1CCCC1=O (stereo unspecified),1.45% (inactive)
2,Nc1cc(C(=O)OCC(=O)NC2CCCCCC2)ccc1Cl,-0.65% (inactive)
3,C=CCn1c(=O)c(C(=O)NCC2CCCN2CC)c(O)c2cc(OC)c(OC)cc21 (stereo unspecified),-0.05% (inactive)
4,O=c1[nH]nc(-c2ccccc2)[nH]1,-1.6% (inactive)
5,CC(C)(C)c1c[n+](-c2ccccc2)c2n1CCS2,0.1% (inactive)
6,Cn1c(-c2ccccc2)c[n+]2c1CCCCC2,-2.6% (inactive)
7,OC1(C(F)(F)F)CC(c2ccccc2)=NN1c1cccc2cccnc12 (stereo unspecified),-1.3% (inactive)
8,C=CCSc1nc2c(c(=O)[nH]c(=O)n2C)n1C/C=C(\C)Cl,3% (inactive)
9,CC(C)c1ccc(NC(=O)CN2N=C(c3ccc(Cl)cc3)CCC2=O)cc1,0.65% (inactive)
10,Cc1ccc(C(=O)[C@@H]2[C@@H](C(C)(C)C)C(C#N)(C#N)[C@@]3(C)C=Cc4ccccc4N23)cc1,-0.85% (inactive)
11,CCOC(=O)C1CCCN(c2c3c(nc4cc(-c5ccc(C)cc5)nn24)CCC3)C1 (stereo unspecified),-2.15% (inactive)
12,COc1cc(C)nc(NN)n1,2.8% (inactive)
13,CN1C(=O)C2N=NN(c3ccccc3)C2C1=O (stereo unspecified),1.8% (inactive)
14,NC(=O)c1sccc1NS(=O)(=O)c1ccc(Cl)c(Cl)c1,2.05% (inactive)
15,N=C1/C(=C\c2cccn2-c2ccc3ccccc3c2)C(=O)N=C2SC=NN12,4.5% (inactive)
16,Cc1ccc2sc(-c3ccc(NC(=O)C(C)C)cc3)nc2c1,-2.5% (inactive)
17,CCc1cccc(CC)c1N1C(=O)CC(Sc2ccccc2N)C1=O (stereo unspecified),1.1% (inactive)
18,O=C(c1ccc(F)cc1)c1c[nH]c(C(=O)NCc2ccc(F)cc2)c1,-2.05% (inactive)
19,O=C(Nc1ccccc1-c1nc2ccccc2[nH]1)c1ccccc1Br,-2.6% (inactive)
20,CCCCOc1ccc(C2=N/C(=C\c3cc(OC)c(OC)cc3OC)C(=O)O2)cc1,-1.1% (inactive)
21,O=c1[nH]c2ccccc2c(=O)n1NS(=O)(=O)c1ccc2ccccc2c1,1.35% (inactive)
22,c1ccc(CNC2C3CC4CC(C3)CC2C4)nc1 (stereo unspecified),-6% (inactive)
23,CC12CC[C@H](CC1=O)C2(C)C,0.7% (inactive)
24,Cn1nnc(NC(=O)COc2ccccc2)n1,-1.4% (inactive)

row,SMILES,inhibition
1,Cc1ccc(NC2SC(=O)NC2=O)cc1 (stereo unspecified),1.7% (inactive)
2,CCc1cccc(CC)c1N1C(=O)C(C)=C(C)C1=O,-0.9% (inactive)
3,CCCN(CCC)S(=O)(=O)c1cccc2c(N)cccc12,-2.2% (inactive)
4,CC[n+]1c(C)n(-c2ccccc2)c2ccc(N)cc21,1.45% (inactive)
5,Oc1[nH]c2ccccc2c1C=NCCC1=CCCCC1,5.65% (inactive)
6,CCOC(=O)N1CCN(Cc2nc3c(c(=O)n(C)c(=O)n3C)n2CC)CC1,6.15% (inactive)
7,CC[N+](C)(CC)CCC[n+]1c(-c2ccccc2)c2cc(N)ccc2c2ccc(N)cc21,104% (active) and 0.85% (inactive)
8,CCOC(=O)C1=C(C)N(C)C(C)=C(C(=O)OCC)C1c1ccccc1F,-0.1% (inactive)
9,CCOC(=O)c1sc(NC(C)=O)c(C#N)c1C,-2.1% (inactive)
10,CC(=O)Nc1ccc(-c2nnc(-c3ccco3)o2)cc1,-3.3% (inactive)
11,CSc1ncnc2sc(-c3ccccc3)cc12,0.75% (inactive)
12,COCCn1c(N)cc(=O)[nH]c1=S,0.65% (inactive)
13,COC(=O)COc1ccccc1C#N,0.4% (inactive)
14,CN(C(=O)c1cc2nc(-c3ccco3)cc(C(F)(F)F)n2n1)c1ccc(OC(F)(F)F)cc1,-0.95% (inactive)
15,CC1(C)CC(CC#N)(c2ccccc2)CCO1 (stereo unspecified),-1.15% (inactive)
16,O=C(CCSc1ccc(Cl)cc1)Nc1ccc(F)c(F)c1F,0.15% (inactive)
17,CC1OC(O[C@H]2/C=C/C=C/C=C/C=C/C=C/C=C/C=C/[C@H](C)[C@@H](O)[C@@H](C)[C@H](C)OC(=O)CC(O)CC(O)CCC(O)C(O)CC(O)CC3(O)C[C@H](O)C(C(=O)O)C(C2)O3)C(O)[C@H](N)C1O (stereo partly specified),2.9% (inactive)
18,CC(C)C(=O)N=C1SC2CS(=O)(=O)CC2N1CCc1ccccc1 (stereo unspecified),0.45% (inactive)
19,COc1cccc(C(=O)Nc2ccccc2Cl)c1,-5.8% (inactive)
20,O=C(O)CCc1nn2c(=O)c3ccccc3nc2s1,-0.2% (inactive)
21,COc1ccc(CCN(Cc2cc3cc4c(cc3[nH]c2=O)OCO4)C(=O)c2ccncc2)cc1OC,2.6% (inactive)
22,Cc1ccccc1Cn1nnc(-c2ccncc2)n1,-3.5% (inactive)
23,CCn1cc(S(=O)(=O)Nc2cc(C)on2)cn1,-2.15% (inactive)
24,COc1ccc(N=Cc2nc(-c3ccccc3Br)oc2O)c([N+](=O)[O-])c1,4.2% (inactive)

row,SMILES,inhibition
1,COC(=O)C1=C(C)NC2=C(C(=O)CC(c3ccc(Cl)cc3)C2)C1c1ccc(OC(C)=O)c(OC)c1 (stereo unspecified),-2.1% (inactive)
2,Nc1ccccc1C(=O)Nc1ccc(Cl)cc1,-1.3% (inactive)
3,Cc1cccc(NC(=O)c2cn(-c3ccccc3)nc2-c2cccnc2)c1,-3% (inactive)
4,Cc1ccc(-c2nn(CCC(=O)NCCN3CCOCC3)c(=O)c3ccccc23)cc1,0.2% (inactive)
5,COc1ccccc1NC(=O)C1CC(=O)N(CCc2ccccc2)C(=Nc2ccccc2)S1 (stereo unspecified),0.9% (inactive)
6,Cc1nc2ccc(C(=O)OCCC(F)(F)F)cc2[nH]1,-0.25% (inactive)
7,O=C(NC1CC1)C1C2C=CC3(O2)C1C(=O)N(C1CC1)C3C(=O)NC1CCCCC1 (stereo unspecified),0.25% (inactive)
8,CCNc1sc(C(=O)OC)c(N)c1C#N,0.25% (inactive)
9,CCN(CC)C(=O)CSc1nc2ccccc2cc1C,0.6% (inactive)
10,CC(NC(=S)Nc1ccc(S(N)(=O)=O)cc1)c1ccc2c(c1)OCO2 (stereo unspecified),0.45% (inactive)
11,CCOC(=O)CC1=C(C(=O)OCC)C(c2c(F)cccc2Cl)C(C#N)=C(N)O1 (stereo unspecified),0.2% (inactive)
12,CC/C(=N\OC(=O)c1cccs1)c1ccc(-c2ccccc2F)cc1,4.4% (inactive)
13,Cn1cnnc1SCc1ccc(Cl)cc1,-1.45% (inactive)
14,COc1cccc2c1NC(c1cccc(Cl)c1Cl)C1CC=CC21 (stereo unspecified),-1.1% (inactive)
15,CC(=O)Oc1ccc(OC(C)=O)c2c1C1C=CC2CC1,-2.5% (inactive)
16,CCOC(=O)c1ccc(NC(=O)CC2C(=O)N(c3ccc(F)cc3)C(=O)N2Cc2cccs2)cc1 (stereo unspecified),-1.9% (inactive)
17,N=C1/C(=C/c2ccc(SCc3ccccc3)o2)C(=O)N=C2SC=CN12,1.55% (inactive)
18,C=CCNC(=O)c1ccc(OCC=C)cc1,0.4% (inactive)
19,COC(=O)c1sc(-c2ccc(Cl)cc2)cc1NC(=O)c1ccc2nsnc2c1,-0.8% (inactive)
20,Cc1ccc2cc(C#N)c(SCC(=O)Nc3ccccc3)nc2c1,-0.85% (inactive)
21,CC(=O)N1N=C(c2c(-c3ccccc3)c3cc(Cl)ccc3[nH]c2=O)CC1c1cccc(Br)c1 (stereo unspecified),-1.4% (inactive)
22,CC1=C(C(=O)OCC2CCCCC2)C(c2ccccc2OCc2ccccc2)NC(=O)N1 (stereo unspecified),-1.8% (inactive)
23,COc1ccccc1C=NC12CN3CN(CN(C3)C1)C2,2.95% (inactive)
24,O=C(CN1CCN(c2cccc(Cl)c2)CC1)c1ccc(Cl)cc1,6.3% (inactive)
